# Reference: the supplement of paper PMC9694430
# What was measured:
# Assay in all cases: thermal shift delta Tm vs DMSO control; higher = stronger stabilization (binding)
# Details in all cases: 12.5 µM; protein concentration 2 µM
# LOC_OS01G57100-cb003 = tested on: LOC_OS01G57100-cb003
# Procedure, shortened: (§1)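 Compounds dissolved in DMSO were added to purified rice kinase domain constructs, which had been expressed in E. coli, for differential scanning fluorimetry. Each well held 19.5 μl of 2 μM kinase in 100 mM potassium phosphate pH 7.5, 150 mM NaCl, 10% glycerol and 5 × SYPRO Orange. Fluorescence was followed from 25°C to 95°C at a rate of 0.05°C/s. Shifts in Boltzmann-fitted melting temperature are triplicate means relative to DMSO-only protein.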
# LOC_OS01G60330-cb001 = tested on: LOC_OS01G60330-cb001
# Procedure, shortened: as §1
# LOC_OS01G60700-cb002 = tested on: LOC_OS01G60700-cb002
# Procedure, shortened: as §1
# LOC_OS01G67340-cb003 = tested on: LOC_OS01G67340-cb003
# Procedure, shortened: as §1
# LOC_OS01G70970-cb002 = tested on: LOC_OS01G70970-cb002
# Procedure, shortened: as §1
# LOC_OS02G07810-cb001 = tested on: LOC_OS02G07810-cb001
# Procedure, shortened: as §1
# LOC_OS02G08530-cb003 = tested on: LOC_OS02G08530-cb003
# Procedure, shortened: as §1
# LOC_OS02G14120-cb001 = tested on: LOC_OS02G14120-cb001
# Procedure, shortened: as §1
# LOC_OS02G17970-cb001 = tested on: LOC_OS02G17970-cb001
# Procedure, shortened: as §1
# LOC_OS01G63280-cb003 = tested on: LOC_OS01G63280-cb003
# Procedure, shortened: as §1
Structure (SMILES),thermal shift delta Tm (LOC_OS01G57100-cb003),thermal shift delta Tm (LOC_OS01G60330-cb001),thermal shift delta Tm (LOC_OS01G60700-cb002),thermal shift delta Tm (LOC_OS01G67340-cb003),thermal shift delta Tm (LOC_OS01G70970-cb002),thermal shift delta Tm (LOC_OS02G07810-cb001),thermal shift delta Tm (LOC_OS02G08530-cb003),thermal shift delta Tm (LOC_OS02G14120-cb001),thermal shift delta Tm (LOC_OS02G17970-cb001),thermal shift delta Tm (LOC_OS01G63280-cb003)
CS(=O)(=O)CCNCc1ccc(-c2ccc3ncnc(Nc4ccc(OCc5cccc(F)c5)c(Cl)c4)c3c2)o1 [Lapatinib],3.37 °C,6.75 °C,1.03 °C,1.58 °C,1.28 °C,1.88 °C,1.24 °C,0.15 °C,1.82 °C,–
FC(F)(F)c1ccc(Nc2nc3ccc(Oc4ccnc(-c5ncc(C(F)(F)F)[nH]5)c4)cc3[nH]2)cc1 [Raf265 derivative],1.09 °C,1.86 °C,-0.31 °C,0.26 °C,1.67 °C,2.01 °C,0.35 °C,0.25 °C,2.16 °C,–
CCn1c(-c2nonc2N)nc2c(C#CC(C)(C)O)ncc(OC[C@H]3CCCNC3)c21,0.99 °C,0.93 °C,1.82 °C,-0.43 °C,0.35 °C,0.56 °C,0.64 °C,0.88 °C,-0.03 °C,-0.01 °C
COC(=O)[C@]12CCC(C)(C)C[C@H]1[C@H]1C(=O)C=C3[C@@]4(C)C=C(C#N)C(=O)C(C)(C)[C@@H]4CC[C@@]3(C)[C@]1(C)CC2 [Bardoxolone Methyl],–,-0.58 °C,–,-5.05 °C,-11 °C,0.28 °C,-2.07 °C,-4.67 °C,-0.5 °C,-6.77 °C
O=C(O[C@@H]1Cc2c(O)cc(O)cc2O[C@@H]1c1cc(O)c(O)c(O)c1)c1cc(O)c(O)c(O)c1 [(-)-Epigallocatechin Gallate],13.4 °C,0.66 °C,-5.2 °C,1 °C,-0.02 °C,3.56 °C,-2.15 °C,0.07 °C,–,–
CC(C)(O)CNc1ncc(-c2ccnc(Nc3ccnc(Cl)c3)n2)c(CC2CC2)n1,0.99 °C,1.94 °C,0.32 °C,0.66 °C,0.37 °C,0.23 °C,0.89 °C,1.97 °C,-0.17 °C,-0.09 °C
O=c1[nH]nc(Sc2ncc([N+](=O)[O-])s2)n1-c1ccc2c(c1)OCCO2,6.97 °C,0 °C,4.73 °C,-6.49 °C,-7.96 °C,1.41 °C,1.83 °C,–,3.38 °C,–
O=C(Nc1cc(C(F)(F)F)cc(C(F)(F)F)c1)c1cc(Cl)ccc1O,1.44 °C,1.34 °C,2.1 °C,0.01 °C,0.57 °C,2.75 °C,1.42 °C,0.39 °C,2.43 °C,1.28 °C
CNC(=O)c1ccc(-c2cnc3ncc(Cc4ccc5ncccc5c4)n3n2)cc1F,0.49 °C,-0.8 °C,0.39 °C,0.32 °C,-0.18 °C,0.83 °C,0.3 °C,-0.02 °C,0.26 °C,0.07 °C
CN1CCCN(C(=O)c2cccc(-c3ccc(/C=C4/C(=O)Nc5ccc(Cl)cc54)o3)c2)CC1,1.45 °C,3.07 °C,1.97 °C,0.39 °C,1.61 °C,0.97 °C,3.51 °C,3.94 °C,1.03 °C,1.12 °C
CC(C)(C)c1cc(/C=C(\C#N)C(N)=S)cc(C(C)(C)C)c1O [Tyrphostin AG 879],5.01 °C,3.04 °C,4.7 °C,–,2.23 °C,2.55 °C,2.78 °C,4.98 °C,3.25 °C,–
Cc1ccc(S(=O)(=O)/C=C/C#N)cc1,3.66 °C,-1.26 °C,-1.01 °C,-0.5 °C,-2.73 °C,0.83 °C,1.24 °C,-1.26 °C,0.99 °C,-3.09 °C
Cn1sc(=O)n(Cc2ccccc2)c1=O,3.29 °C,-0.15 °C,2.66 °C,-1.31 °C,–,2.24 °C,-1.23 °C,-0.52 °C,1.81 °C,1.02 °C
CC[C@@H]1C(=O)N(C)c2cnc(Nc3ccc(C(=O)N[C@H]4CC[C@H](N5CCN(CC6CC6)CC5)CC4)cc3OC)nc2N1C(C)C [Volasertib (BI 6727)],1.58 °C,2.49 °C,0.62 °C,1.23 °C,0.17 °C,0.23 °C,1.87 °C,-0.05 °C,0.41 °C,0.08 °C
O=C(O)c1cc(O)c2c(c1)[C@@H]([C@H]1c3cc(C(=O)O)cc(O)c3C(=O)c3c(O[C@@H]4O[C@H](CO)[C@@H](O)[C@H](O)[C@H]4O)cccc31)c1cccc(O[C@@H]3O[C@H](CO)[C@@H](O)[C@H](O)[C@H]3O)c1C2=O [Sennoside B],5.41 °C,–,2.73 °C,–,1.98 °C,0.69 °C,0.42 °C,0.03 °C,3.25 °C,19.9 °C
CC(C)N(CCC(=O)c1ccc2ccccc2c1)Cc1ccccc1,1.6 °C,-0.95 °C,1.89 °C,-0.6 °C,-5.39 °C,0.33 °C,-1.55 °C,-2 °C,5.17 °C,-2.65 °C
CC(C)=CC[C@@H](O)C1=CC(=O)c2c(O)ccc(O)c2C1=O [Shikonin],–,-0.94 °C,3.41 °C,-2.36 °C,-5.42 °C,0.63 °C,-0.15 °C,-4.81 °C,3.84 °C,–
CC(C)(C#N)c1ccc(N2C(=O)OCc3cnc4ccc(-c5cnc6ccccc6c5)cc4c32)cc1,1.9 °C,0.57 °C,1.49 °C,0.63 °C,0.56 °C,0.18 °C,0.94 °C,1.27 °C,0.63 °C,0.63 °C
Cc1cc(O)c2c(c1)C(=O)c1cccc(O)c1C2=O [Chrysophanic Acid],5.05 °C,0.02 °C,0.52 °C,–,-3.4 °C,0.6 °C,-0.63 °C,-2.71 °C,1.94 °C,–
Cc1nc2c(-c3cnc(N)nc3)nc(N3CCOCC3)nc2n1C(C)C,1.43 °C,0.31 °C,1.66 °C,0.22 °C,–,1.23 °C,1.18 °C,0.05 °C,2.41 °C,0.78 °C
COc1ccc(S(=O)(=O)N(CCO)c2ccccc2CN(C)C/C=C/c2ccc(Cl)cc2)cc1 [KN-93 Phosphate],2.05 °C,2.19 °C,0.56 °C,0.92 °C,0.38 °C,0.44 °C,0.66 °C,0.97 °C,0.03 °C,0.11 °C
N#Cc1cnc(Nc2cc(NC[C@H]3CNCCO3)c(C(F)(F)F)cn2)cn1,0.46 °C,1.05 °C,1.23 °C,0.67 °C,1.58 °C,0.2 °C,0.87 °C,2.96 °C,0.44 °C,0.31 °C
CCOc1cc2ncc(C#N)c(Nc3ccc(F)c(Cl)c3)c2cc1NC(=O)/C=C/CN(C)C [Pelitinib (EKB-569)],2.45 °C,0.74 °C,0.94 °C,0.12 °C,0.22 °C,0.84 °C,0.59 °C,0.98 °C,0.01 °C,-0.05 °C
